Experimental data reported in PubChem BioAssay (NCI).
The panel holds about 83,000 compounds, 20% with a hit somewhere; the sample as a whole holds those more often.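 Method: cells in 96-well plates; compound added at one concentration; 48 h incubation; percent growth measured; values under 10 scored active.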 Unmarked numbers belong to inactive results. Active and inactive are the calls of the source.

system: HL-60(TB) leukemia; assay: NCI-60 one-dose screen, 48 h (100 = growth as untreated, 0 = no growth, -100 = all killed); settings: 10 µM unless noted

| SMILES | growth |
| --- | --- |
| COC1=C(OC)C(=O)C=CC1=O | 60.8% |
| CCCCCCCCCC[N+](C)(C)N | 90.2% |
| COc1ccc(-c2oc(=O)ccc2-c2cc(OC)c(OC)c(OC)c2)cc1F | 44.6% |
| C[C@H]1Oc2cc(cnc2N)-c2c(nn(C)c2C#N)CN(C)C(=O)c2ccc(F)cc21 | 77% |
| C=C1C(=O)O[C@H]2[C@H]1CC/C(Cn1cc(-c3ccc(N)cc3)nn1)=C\CC[C@@]1(C)O[C@@H]21 | -27.9% (active) |
| COc1ccc(NC(=O)c2ccc(/C=C/C(=O)c3ncc[nH]3)cc2)cc1 | 33.6% |
| Cc1cc(N/N=C/c2nc(-c3ccc(Cl)cc3)oc2C)c2cc(Cl)ccc2n1 | 8.08% (active) |
| COc1cccc(OC)c1Oc1c(-c2nc3ccccc3s2)c(C)nn1-c1ccccc1 | 81.8% |
| CCCCNC(=O)c1ccccc1C | 84.4% |
| O=C(CSc1nnc(-c2ccc(Cl)cc2)o1)Nc1ccc(C(=O)/C=C/c2ccccc2)cc1 | 97.1% |
| COc1ccc(C(=O)Cn2cnc3c(Nc4cc(C(=O)Nc5ccc(N6CCN(CCO)CC6)cc5)ccc4C)ncnc32)cc1 | 83.6% |
| CCN1C(=O)N(CC)C2C1NC(=S)N2/N=C/c1ccc(OC)cc1 (stereo not given) | -12.1% (active) |
| COc1cc(C)ccc1Oc1nc(Nc2ccc(N3CCOCC3)cc2)ncc1NC(=O)Nc1cc(C(F)(F)F)cc(C(F)(F)F)c1 | 42.4% |
| CC(=O)N=c1ccc2nc3c(cc(N)c4ccccc43)oc-2c1 | -82.9% (active) |
| C/C=C/CC(C)C(O)C1C(=O)NC(CC)C(=O)N(C)CC(=O)N(C)C(CC(C)C)C(=O)NC(C(C)C)C(=O)N(C)C(CC(C)C)C(=O)NC(C)C(=O)NC(C)C(=O)N(C)C(CC(C)C)C(=O)N(C)C(CC(C)C)C(=O)N(C)C(C(C)C)C(=O)N1C (stereo not given) | -9.23% (active) |
| CC/C=C\C[C@H](O)C/C=C1/C(=O)C=C[C@@H]1C/C=C\CCCC(=O)NC(C)C | -28.2% (active) |
| Cc1ccc(NSc2ccccc2[N+](=O)[O-])cc1 | -6.97% (active) |
| Nc1nc2c(ncn2C2OC3COP(=O)(O)OC4C(COP(=O)(O)OC2C3O)OC(n2cnc3c(N)ncnc32)C4O)c(=O)[nH]1 (stereo not given) | 103% |
| O=C(CCCC(=O)Nc1ccc(-n2nnc3cc(Cl)c(Cl)cc32)cc1)Nc1ccc(-n2nnc3cc(Cl)c(Cl)cc32)cc1 | 75.9% |
| O=C(O)Cc1ccc(O)c(O)c1 | 82.1% |

| SMILES | growth |
| --- | --- |
| COc1ccc2nc(-c3c(-c4ccccc4)nc4ncccn34)[nH]c2c1 | 98% |
| CC1(C)Cc2c(Br)c(Br)c(Br)c(OCC(O)CN3CCN(c4ccccn4)CC3)c2O1 (stereo not given) | 61.1% |
| CCOC(=O)[C@@H]1[C@H](c2ccccc2)[C@H]([N+](=O)[O-])[C@H](c2cn(-c3ccccc3)nc2C)N1Cc1ccccc1 | 77.7% |
| Cc1cccnc1NC1OC(=O)c2ccccc21 (stereo not given) | 100% |
| Cc1cnc(-c2ccc(-c3ccc(NC(=O)Nc4c(F)cc(F)cc4F)cc3F)c3c2C(=O)NC3)[nH]1 | 58.1% |
| COc1cc2nccc(Oc3ccc(NC(=O)C4(C(=O)Nc5ccc(F)cc5)CC4)cc3)c2cc1OC(=O)c1ccc(N)cc1 | -43.9% (active) |
| COc1ccc(C2CC(c3ccc(OC)c(OC)c3)=NN2C(=O)c2cc(OC)c(OC)c(OC)c2)c(OC)c1 (stereo not given) | 84% |
| Cc1ccc2cnc(N)c(C#Cc3cncc(C(=O)Nc4ccc(CN5CCN(C)CC5)c(C(F)(F)F)c4)c3)c2c1 | -59.7% (active) |
| O=C(O)c1c(=O)cccc2ssc12 | -9.53% (active) |
| COC(=O)c1nc(-c2ccccc2)oc1S(=O)(=O)NCC(c1ccc(Cl)cc1)N1CCCCC1 (stereo not given) | 17.5% |
| COc1ccc(C(=O)C(Br)C(Br)C(=O)O)cc1 (stereo not given) | 103% |
| CCOC(=O)c1cnc2c(C)cc(C)cc2c1NCCCN(C)C | 9.86% (active) |
| COc1ccccc1-n1c(-c2csc(NC(C)=O)n2)n[nH]c1=S | 96.6% |
| NCCOc1ccccc1/C=C1\c2ccccc2-c2ccc([N+](=O)[O-])cc21 | -59.3% (active) |
| Cc1ccc(S(=O)(=O)N(c2ccc(Cl)cc2)c2ccc(Br)cc2C(=O)O)cc1 | 110% |
| O=C(/C=C/C12c3ccccc3C(c3ccccc31)C1C(=O)NC(=O)C12)c1ccco1 (stereo not given) | 8.34% (active) |
| Cc1ccc2cnc(N)c(C#Cc3cc(C(=O)Nc4ccc(CN5CCN(C)CC5)c(C(F)(F)F)c4)cnc3C)c2c1 | 30% |
| CC(=O)c1cc2c(cc1F)C(C)(C)CCC2(C)C | 86.3% |
| CN(C)c1ccc(/C=c2\s/c(=C\C(=O)C(C)(C)C)[nH]c2=O)cc1 | 119% |
| CC1=CC(=O)C(C(C)=Nc2ccccc2Cl)C(=O)O1 (stereo not given) | 101% |
